# Bioassay records (PubChem)
# In the library only some 0.19% were active in any assay of this set; here they are far more common.
# Bcl-2 Bim block: inhibitors of Bim-Bcl-2 binding, primary screen, biochemical, multiplexed, human Bcl-2 family; actives 0.06% (n = 190,000); Apoptosis regulator Bcl-2 (Homo sapiens), P10415; inhibition, % at 10 µM; Bead-based flow cytometry, Bim peptide-Bcl-2 binding; AID 950, 2007; in the data active = inhibition above about 40%;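 note: 0% = no compound wells with probe peptide and 100% = reference peptide inhibitor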
# Bim-Bcl-B: inhibitors of Bim-Bcl-B binding, primary screen, biochemical, multiplexed, human Bcl-2 family. actives 0.073% (n = 190,000). bead-based flow cytometry, Bim peptide-Bcl-B binding. Bcl-2-like protein 10 (Homo sapiens), Q9HD36. inhibition, % at 10 µM;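 note: 0% = tracer peptide without compound and 100% = reference inhibitor peptide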
# Target sequence (Q9HD36 whole entry, looked up): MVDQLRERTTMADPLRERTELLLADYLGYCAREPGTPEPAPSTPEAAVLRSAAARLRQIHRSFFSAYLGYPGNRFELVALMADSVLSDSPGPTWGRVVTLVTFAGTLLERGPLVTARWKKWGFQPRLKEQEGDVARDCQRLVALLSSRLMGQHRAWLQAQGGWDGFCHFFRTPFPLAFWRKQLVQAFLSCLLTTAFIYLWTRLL
# Bim-Bfl-1: inhibitors of Bim binding to Bfl-1, primary screen, biochemical, multiplexed, bead-based flow cytometry. Bcl-2-related protein A1 (Homo sapiens), Q16548. Bim-Bfl-1 binding inhibition. inhibition, % at 10 µM. actives 0.12% (n = 190,000). AID 1008, 2008;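 note: 0% = wells without compound plus tracer and 100% = blocker peptide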
# Bcl-XL Bim block: inhibitors of Bim-Bcl-XL binding, primary screen, biochemical, multiplexed, bead flow cytometry, human Bcl-XL; actives 0.04% (n = 190,000); Bim peptide-Bcl-XL binding, fluorescence; AID 1007, 2008; inhibition, % at 10 µM
# Target sequence (Q07817 whole entry, looked up): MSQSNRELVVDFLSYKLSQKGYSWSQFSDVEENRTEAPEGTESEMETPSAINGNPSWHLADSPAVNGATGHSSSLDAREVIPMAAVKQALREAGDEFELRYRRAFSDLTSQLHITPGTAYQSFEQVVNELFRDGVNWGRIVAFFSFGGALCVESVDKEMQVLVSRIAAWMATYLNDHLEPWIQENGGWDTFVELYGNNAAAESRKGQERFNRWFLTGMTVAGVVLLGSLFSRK
# Bim-Bcl-W: inhibitors of Bim binding to Bcl-W, primary screen, biochemical, multiplexed, bead-based flow cytometry; inhibition, % at 10 µM; actives 0.02% (n = 190,000); AID 952, 2007; Bim peptide-Bcl-W binding;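 note: 0% = bound tracer without compound and 100% = peptide blocker; higher means less fluorescent Bim peptide bound to Bcl-W beads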
# Active calls of the source: *; x = not tested or not shown. Cut-off read from the data, not from the text of the source, unless noted: active = inhibition above about 40%.
SMILES,Bcl-2 Bim block,Bim-Bcl-B,Bim-Bfl-1,Bcl-XL Bim block,Bim-Bcl-W
N#CC(C#N)=C1C=CC=CN1/C(=C\c1ccccc1)C(=O)c1cccs1,4,-1,6,-1,-3
O=[N+]([O-])c1ccc(N/N=C/c2cccc(O)c2O)c(S(=O)(=O)N2CCOCC2)c1,-2,-9,-1,-3,2
Nc1c(C(=O)NCC2CCCO2)sc2nc3c(c(-c4ccco4)c12)CC/C3=C\c1ccco1 (stereo not given),65*,52*,38,37,33
Cc1ccc(OC(=O)c2ccc3snnc3c2)cc1,81*,81*,62*,14,11
O=C(N/N=C/c1ccc(O)c(O)c1O)/C(=C/c1ccc([N+](=O)[O-])cc1)NC(=O)c1ccccc1,21,9,41*,5,27
CCN1CCN(C(C(=O)NC2CCCCC2)c2ccc(Cl)cc2)CC1 (stereo not given),-6,-6,-9,-1,-4
O=C(Oc1ccc(-c2cnc3ccccc3n2)cc1)c1cc([N+](=O)[O-])ccc1Cl,-7,-9,0,-1,1
COCCn1c(N)c(C(=O)Nc2sc3c(c2C(=O)OC)CCCC3)c2nc3ccccc3nc21,17,25,7,41*,27
O=C(O)CC/C(=C\c1ccccc1[N+](=O)[O-])c1nc2ccccc2s1,-1,0,0,-3,0
CCNCc1ccccc1OCc1ccccc1,0,-2,-3,1,-2
CCOc1ccccc1NC(=O)CCNC(=O)c1ccc(Cl)cc1,0,0,-5,0,0
CCOc1cc(NC(=S)NC)c(OCC)cc1NC(=O)c1ccc(OC)cc1,53*,41*,45*,27,49*
O=C(O)c1ccc(NC2=C/C(=N/S(=O)(=O)c3ccccc3)c3ccccc3C2=O)cc1,12,-21,47*,2,19
Cc1ccc(NC(=O)Nc2sc(=S)n(C)c2C)cc1,-7,-11,-10,-6,-1
NC(=O)c1c(NC(=O)C2CCCO2)sc2c1CCCC2 (stereo not given),30,28,39,42*,32
Cc1ccc(S(=O)(=O)NC(N)=NCCc2ccc(Cl)cc2)cc1C,-10,-6,-15,-7,-1
Cc1ccc(NC(=O)CC2S/C(=N/N=C/c3c[nH]c4ccccc34)NC2=O)cc1 (stereo not given),25,27,42*,33,28
CC(=O)NC(=O)Nc1sc(=S)n(C)c1C,34,33,56*,49*,37
CC[n+]1c(/C=C/C=C/N(C(C)=O)c2ccccc2)sc2ccccc21,x,2,9,x,43*
COc1cc(OC)c([N+](=O)[O-])cc1/C=N/NC(=O)c1ccncc1,21,7,38,13,40*
CN1CCC(OC(=O)COc2ccc(F)cc2)CC1,-4,-3,-3,-4,0
C=C(C)CNC(=S)N/N=C/c1c(F)cccc1F,-3,-4,-4,0,0
Cc1cccc(-c2cnn(-c3cccc([N+](=O)[O-])c3)c2N)c1,-1,-4,-4,0,0
O=C(Nc1nc2ccccc2[nH]1)C12CC3CC(CC(C3)C1)C2,-6,-5,-7,-4,3
CCCN1CCN(C(=O)c2cccc3c2C(=O)N(CCOC)C3)CC1,-11,-7,-9,-5,-5
SMILES,Bcl-2 Bim block,Bim-Bcl-B,Bim-Bfl-1,Bcl-XL Bim block,Bim-Bcl-W
Clc1ccc2c(N/N=C/c3ccccc3Br)ccnc2c1,28,33,43*,-4,16
O=C(Nc1ccccc1)Nc1ccc2ocnc2c1,-3,-3,0,-4,-3
CC(=O)NCCc1nc2cc(NC(=O)c3cccs3)ccc2n1C,-4,-1,-3,-1,1
O=C(CCCSc1nc2ccccc2[nH]1)N1CCN(c2ccc([N+](=O)[O-])cc2)CC1,-9,-8,-10,-3,3
CCOC(=O)c1ccc(NC(=O)CSCCC(=O)O)cc1,90*,84*,50*,61*,62*
Cc1ccc(-c2nc3c(c(=O)[nH]c(=O)n3Cc3ccccc3)n2C)o1,8,-4,40*,2,9
COc1ccc(CCN(C)C(=O)CSc2nnnn2C)cc1OC,0,-2,-5,-2,1
COC(=O)C(C(C)=O)C1=C/C(=N\S(=O)(=O)c2ccc(C)cc2)c2ccccc2C1=O (stereo not given),-6,-6,-9,-6,1
COc1ccccc1OCc1ccc(C(=O)Nc2ccccc2F)cc1,47*,63*,9,2,1
Cc1nc2ccc(NC(=O)c3cc([N+](=O)[O-])cc([N+](=O)[O-])c3Cl)cc2s1,13,2,52*,1,6
CCOC(=O)c1cc2c(=O)n3cccc(C)c3nc2n(Cc2ccco2)c1=NC(=O)c1cccnc1,14,12,40*,9,20
Cn1cc(-c2nnnn2-c2cccc(C(F)(F)F)c2)c(C(F)(F)F)n1,-13,-10,-15,-2,-1
COc1ccc(/C=N/n2cc(-c3ccccc3)nc2N)cc1,84*,84*,65*,19,12
O=S1(=O)N=C(N(CCO)/N=C/c2ccncc2)c2ccccc21,12,23,7,40*,30
Cc1ccc(N=C2NC(=O)/C(=C/C=C/c3ccco3)S2)cc1,20,0,52*,4,15
Cc1ccc(-c2cc(-c3ccccc3Cl)c(C#N)c(N)n2)o1,2,-3,25,0,3
CCOC(=O)CSC1=NC(=O)/C(=C\c2ccc(OC(C)=O)cc2)S1,12,6,58*,2,9
CCOC(=O)c1c2c3c(c(Cl)ccc3[nH]c1=O)C(=O)c1ccccc1-2,21,20,10,51*,33
CNc1ccc(Br)cc(C(=O)/C=C/c2cccc(OC)c2)c1=O,32,-19,27,8,9
COc1ccc(N2C(=O)c3ccccc3C2=O)cc1,-2,-5,-6,-4,-4
O=C(CSc1nnc(-c2ccc(Cl)cc2)n1-c1ccc(Cl)cc1)N/N=C/c1ccco1,-9,-3,-11,-5,0
CN(C)CCCC1(O)c2ccccc2C=Cc2ccccc21,1,-8,-1,-7,-2
O=C(Nc1ccccc1)Nc1ccc2ncoc2c1,41*,52*,13,59*,14
CCOC(=O)c1c2c3c(cccc3[nH]c1=O)C(=O)c1ccccc1-2,10,4,5,23,16
CC1CCCCC1N1CN=C(Nc2nc3ccccc3s2)NC1 (stereo not given),0,-1,0,-4,-1
